# Sampled rows, rich in hits. Any-hit rate of the full collection: about 4.7%.
# ADAM10 inh = ADAM10 inhibition, QFRET primary screen; O14672; recombinant ADAM10, EDANS/DABCYL FRET peptide cleavage, 3 h; inhibition, % at 7 µM; 0.62% of 370,000 active;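 active = inhibition above a per-campaign cutoff equal to the mean of compounds falling between control-based bounds plus 3 SD, cut at about 20% in these data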;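 also: 0% = DMSO wells while the 100% control is not disclosed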
# Pemphigus Ab inh = human desmoglein-3 autoantibody binding inhibition; P32926; DSG3-coupled beads, scFv-anti-DSG3-GFP binding, flow cytometry; hits give low values; 0.48% of 310,000 active; binding (percent of control), % at 10 µM;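 active = binding more than 3 SD below its plate's average and above zero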;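 also: hits lower antibody fragment binding to DSG3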
# Target sequence (P32926 whole entry, looked up, the tested form may be a part): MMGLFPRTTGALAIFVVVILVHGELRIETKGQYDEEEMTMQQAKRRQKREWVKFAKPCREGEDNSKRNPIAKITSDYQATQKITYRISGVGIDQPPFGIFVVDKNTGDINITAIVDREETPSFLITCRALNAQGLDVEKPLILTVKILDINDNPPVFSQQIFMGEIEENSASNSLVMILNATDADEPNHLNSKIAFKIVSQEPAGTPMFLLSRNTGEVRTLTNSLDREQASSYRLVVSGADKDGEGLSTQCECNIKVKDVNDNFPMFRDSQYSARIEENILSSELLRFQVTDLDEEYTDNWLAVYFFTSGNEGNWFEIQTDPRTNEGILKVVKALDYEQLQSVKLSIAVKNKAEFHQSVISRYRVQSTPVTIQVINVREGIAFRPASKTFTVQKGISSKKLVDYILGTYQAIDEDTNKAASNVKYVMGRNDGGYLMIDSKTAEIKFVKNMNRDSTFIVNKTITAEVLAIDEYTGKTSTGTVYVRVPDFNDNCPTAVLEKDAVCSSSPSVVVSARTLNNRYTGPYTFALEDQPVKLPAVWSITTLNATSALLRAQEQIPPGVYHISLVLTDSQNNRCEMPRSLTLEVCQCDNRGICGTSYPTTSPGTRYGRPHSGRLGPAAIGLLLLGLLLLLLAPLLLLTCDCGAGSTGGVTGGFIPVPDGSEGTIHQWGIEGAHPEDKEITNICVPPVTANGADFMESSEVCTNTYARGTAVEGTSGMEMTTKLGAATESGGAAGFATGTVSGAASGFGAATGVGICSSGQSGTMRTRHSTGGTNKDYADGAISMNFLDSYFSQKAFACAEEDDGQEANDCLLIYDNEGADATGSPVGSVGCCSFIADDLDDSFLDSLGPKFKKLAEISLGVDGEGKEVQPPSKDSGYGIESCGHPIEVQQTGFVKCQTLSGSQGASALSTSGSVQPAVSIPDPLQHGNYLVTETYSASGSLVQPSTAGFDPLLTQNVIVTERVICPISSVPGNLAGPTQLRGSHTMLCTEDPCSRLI
# rCAG RNA binder = molecules binding r(CAG) RNA repeats. r(CAG) RNA repeat, TO-PRO-1 dye displacement fluorescence. inhibition, % at 3 µM. 1.3% of 370,000 active. AID 651821;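 active = inhibition above the plate cutoff, the mean of all test compounds on that plate plus 3 SD, cut at about 35% in these data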;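 also: 0% = DMSO alone and 100% = 100 µM mitoxantrone as full dye displacement; higher means more dye released from RNA so lower well fluorescence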
# MPTP block = permeability transition pore inhibition | isolated mouse mitochondria, Ca2+ swelling absorbance, 30 min | 1.4% of 360,000 active | inhibition, % at 10 µM;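 active = inhibition of 50% or more, scaled per plate between neutral and stimulator controls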;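 also: 0% = DMSO wells given calcium and 100% = 1 mM EGTA wells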
# ADAM17 inh = ADAM17 inhibition, QFRET primary screen; P78536; recombinant ADAM17, EDANS/DABCYL FRET peptide cleavage; inhibition, % at 6.95 µM; 0.83% of 370,000 active; AID 720648;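 active = inhibition above the mean of compounds lying between control limits plus 3 SD, set per campaign, cut at about 8.5% in these data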;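 also: 0% = DMSO-only wells as the low control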
# proKLK7 act = proKLK7 (human) activation, primary screen; purified proKLK7, EDANS-DABCYL substrate fluorescence; 100% is mature enzyme control, 0% vehicle; 0.9% of 370,000 active; AID 652039; P49862; activation, % at 7 µM;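 active = activation above the mean of all tested compounds plus 3 SD, computed per campaign excluding outliers beyond control limits, cut at about 13% in these data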
# * hit, by the source's call; i = inactive; · = no result given.
SMILES,ADAM10 inh,Pemphigus Ab inh,rCAG RNA binder,MPTP block,ADAM17 inh,proKLK7 act
COC(=O)c1cc2c(c3c4cc(OC)ccc4n(S(=O)(=O)c4ccc(C)cc4)c13)C(=O)N(C)C2,-6,·,15,·,-1,-1
COc1ccc(-c2ccc3c(c2)S(=O)(=O)c2cccc(C(=O)NC4CCCCC4)c2C3=O)cc1OC,·,54*,·,-3,·,·
O=C(COC(=O)/C=C/c1cccc(Cl)c1)Nc1c(F)cccc1F,1,-5.5*,2,1,5,-1
CCCCCCn1c(=O)n2n(c1=O)[C@@H]1CN(S(=O)(=O)c3ccc(C)cc3)C[C@]1(O)[C@@H](OC(=O)NCc1ccccc1F)C2,8,105,5,1,5,0
Cc1ccc(/C=N/NC(=O)CSc2nnc(-c3ccc(Cl)cc3)n2-c2ccc(Cl)cc2)o1,4,91,4,1,0,0
Cn1nnnc1Sc1ncnc2scc(-c3cc4ccccc4o3)c12,-2,106,7,-1,0,0
Cc1ccc2cc(-c3noc(C4CCCCC4)n3)c(=O)[nH]c2c1,-27,-18*,2,0,-5,0
COc1ccc(C2C(C(=O)Nc3c(C)cccc3C)CCC(=O)N2c2ccc(OC)cc2)cc1 (stereo not drawn),-10,·,8,·,-1,0
O=C(O)C(c1ccccc1)N1C(=O)/C(=C\c2ccc(-c3ccc(Br)cc3)o2)SC1=S (stereo not drawn),6,89,34,6,-2,0
CCOc1cc(/C=N/NC(=O)c2cccnc2)ccc1OCC(=O)N(C)C,-4,78*,-2,-2,0,0
Nc1ccc2nc(CCCCc3nc4ccccc4[nH]3)[nH]c2c1,-2,97,0,1,-2,0
Cc1ccc2nc3c(cc2c1)c(NS(=O)(=O)c1ccccc1)nn3CC(C)C,-5,83*,4,-4,-8,0
CCC1(CC)Cc2ccccc2-c2nc(NCCCO)[nH]c(=O)c21,i,·,1,0,i,-1
COc1ccc(/C=N/NC(=O)c2ccc(COc3cccc4cccnc34)cc2)cc1OC,-12,5.2*,6,-1,-5,-1
COc1ccc(-c2csc(NC(=O)c3cc(C)on3)c2C#N)cc1OC,-4,79*,14,-2,-2,0
FC(F)(F)c1cnc(NNC(=S)Nc2ccccc2)c(Cl)c1,13,106,6,1,8,0
O=C(Cc1ccccc1)Nc1c2c(nn1-c1cccc(Cl)c1)CS(=O)(=O)C2,5,86*,4,-2,4,1
Cc1ccc(OC(=O)CCS(=O)(=O)c2ccc(C)cc2)cc1,5,108,-1,0,1,0
CCOC(=O)C1CCN(c2nc(N)c3c(N)nc(SCC(=O)O)cc3c2C#N)CC1,-275,101,35*,3,-79,-3
Nc1cc(-c2ccc(Br)cc2)nn1S(=O)(=O)c1ccccc1,-11,62*,10,2,3,0
CC(NC(=O)COC(=O)Cc1cccs1)c1ccc(F)cc1 (stereo not drawn),4,97,7,0,6,0
CCCCN1C=C(C(=O)OC)C(c2ccccc2C(F)(F)F)C(C(=O)OC)=C1,-119,-28*,1,2,-33,-3
NS(=O)(=O)c1ccc(N=Nc2c(O)ccc3ccccc23)cc1,8,71*,21,0,1,1
Cc1ccc(Nc2nnc(SCC(=O)c3ccc(O)cc3O)s2)cc1,-4,93,56*,2,1,0
CCOc1ccc(N(CC)S(=O)(=O)c2ccc3c(c2)n(C)c(=O)c(=O)n3C)cc1,-13,-11*,2,-1,-5,-1
CSc1nc2ccc(NC(=O)c3cccs3)cc2s1,-5,28*,4,1,1,1
Cc1cccc2cc(COC(=O)C3CCCCC3)c(=O)[nH]c12,3,-4.6*,1,-6,1,0
FC(F)(F)c1ccccc1Cc1c(-c2ccco2)nc2ccc(Cl)cn12,-46,·,18,-2,-14,0

# Screening results deposited in PubChem by several laboratories.
